# Measured values published in ChEMBL document CHEMBL3988442, “University of Dundee, Small-Polar-MMV Screening Library” (2021).
# Target: AMP-activated protein kinase, AMPK (Homo sapiens) (UniProt P54646+O43741+P54619+Q9UGJ0+Q9Y478+Q13131+Q9UGI9)
# Assay: AMP-dependent Kinase enzyme assay. An in vitro enzyme assay that detects ADP turnover that is directly proportional to AMPK activity. This uses naive AMPK that is activated during the assay with MK-8722
# Assay type: functional
# Parameters: scale not given: direction of the effect not stated beside the values
# Details: 30 µM
row,SMILES,Percent Effect [%]
1,COc1ccccc1N1CCN(C(=O)CCc2nncn2C)C(C)C1 (stereo not given),24.5
2,COc1cc(CN(C)[C@@H]2COC[C@H]2c2ccc(F)cc2)cc(OC)c1,-11.5
3,N#CC1COCCN1C(=O)c1ccc2[nH]cnc2c1 (stereo not given),-8.21
4,CCC(=O)Nc1cccc(OCC(=O)N2C[C@H]3CC[C@H]2C3)c1,-10.8
5,CC(C)(O)CCc1cccc(C(=O)NCc2cnn3cccnc23)c1,-0.643
6,CS(=O)(=O)c1ccccc1N[C@@H]1c2ccccc2C[C@@H]1O,-13.1
7,CCc1noc(C(C)N2CCc3c(ncn3C3CC3)C2)n1 (stereo not given),14.3
8,CC(C)Cc1cc(C(=O)N2CCC(Cc3cnn(C)c3)C2)cc(O)n1 (stereo not given),-2.83
9,Cc1nn2cccnc2c1C(=O)NCc1ccnc(OCC2CC2)c1,4.11
10,CCCOc1ccccc1CCCNc1ncnc2oc(C)nc12,2.11
11,Cn1cccc1CNCC1CCCn2cc(C(C)(C)C)nc21 (stereo not given),-0.856
12,COc1ccc(C2(C(=O)N3C[C@@H](C(=O)O)[C@H](C(C)C)C3)CC2)cc1,2.55
13,CC(C(=O)NCc1ccc2c(c1)OCCO2)n1cncn1 (stereo not given),-8.38
14,CSCCC(=O)N1CCN(CC(C)(C)O)CC1,-5.46
15,Cc1nc(N)cc(C2(C)CCCNC2)n1 (stereo not given),14.2
16,CCC(CNC(=O)c1cccc(S(=O)(=O)NC)c1)N1CCCC1 (stereo not given),0.599
17,NC(=O)COc1ccc(CN2CCC3(CC2)[C@H](O)C[C@@H]3O)cc1Cl,8.11
18,Cc1cc(F)ccc1N1CCCC(NC(=O)CCc2ccncc2)C1 (stereo not given),14.9
19,Cc1ccccc1Oc1ncccc1CNC(=O)Cn1cccnc1=O,-5.58
20,O=C(C1CNCCN1C(=O)CCOc1ccccc1)N1CCOCC1 (stereo not given),13

row,SMILES,Percent Effect [%]
1,c1cnc(Nc2ccc(C3CCCCN3Cc3ccncc3)cn2)nc1 (stereo not given),11.1
2,CC(C)c1nccc(CN(C)Cc2cnn(-c3ccccc3)c2)n1,-5.06
3,CC(NC(=O)NC1CCN(Cc2ccncc2)CC1)c1ccccc1F (stereo not given),-3.35
4,COC(=O)c1ccc(N2CCN(C(=O)CCCc3cn[nH]c3)CC2)cc1,6
5,O=C(Nc1ccc(Br)cc1F)c1ccc(N2CCCCC2)nn1,1.92
6,Cc1nnc(N2CCc3cnc(C(C)C)nc3C2)c(C#N)c1C,-15.2
7,CCCC(=O)NCCc1cc(NC)nc(-c2ccccn2)n1,-2.74
8,Cc1cccc(CN2CCOCC2c2[nH]ncc2C)n1 (stereo not given),16.3
9,CN(Cc1csc(-c2cccs2)n1)CC(O)CO (stereo not given),5.86
10,CC(CN1CCOCC1)NC(=O)N1CCN(S(C)(=O)=O)CC1 (stereo not given),8.74
11,Cc1noc(C2CCCN(Cn3cc(Cl)cn3)C2)n1 (stereo not given),10.4
12,c1ncc(-c2cn(CCSc3cnn[nH]3)nn2)cn1,-3.28
13,Cc1nn(C)c(C)c1C1CCCN1C(=O)c1cc(C(N)=O)cs1 (stereo not given),-0.756
14,COc1ccccc1OCc1nc2cc3c(cc2c(=O)o1)OCCCO3,-8.93
15,Cc1cc(N2CCC(n3cc(CCCO)nn3)CC2)ccn1,2.02
16,Cc1cc(C(=O)N2CC[C@@]3(O)CCN(C(=O)N4CCCC4)C[C@H]3C2)no1,5.71
17,COc1cccc(S(=O)(=O)N2CCOC(C)(C(N)=O)C2)c1 (stereo not given),22.4
18,CCCS(=O)(=O)N1CCN(CCCO)CC1,89.9
19,CCN(C)Cc1cccc(CNC(=O)CSCc2ccccn2)c1,4.61
20,O=C(NCc1ccccn1)c1cc2n(n1)CCNC2,11.8
